The results in this text go back to PubChem BioAssay (Tox21).

Assay [1] can be described thus: qHTS assay to identify small molecule antagonists of the estrogen related receptor (ERR) signaling pathway from Tox21 library - cell viability counter screen (AID 1224834). Note: nearly all actives have a fitted effect of over 30% in size. Note: potency is the fitted concentration of half-maximal effect. In a few lines:
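Compounds in DMSO were pinned onto ERR cells that had been incubated for 6 h, and the plates were held at 37 C for 17.5 h. CellTiter-Fluor reagent was then added and fluorescence was measured after 30 min.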
(In general: Quantitative high-throughput screening tests each substance at several concentrations.)

Assay [2] can be described thus: qHTS assay to identify small molecule agonists of the constitutive androstane receptor (CAR) signaling pathway - cell viability counter screen (AID 1224836). Note: nearly all actives have a fitted effect of over 45% in size. Note: potency is the fitted concentration of half-maximal effect. In a few lines:
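Counter screen multiplexed with the CAR reporter readout: HepG2 cells co-transfected with hCAR and the CYP2B6-2.2kb construct receive a 15-concentration compound series and 0.75 uM PK11195 (final), then CellTiter-Fluor fluorescence is read after 23 h.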

Assay [3] can be described thus: qHTS assay to identify small molecule antagonists of the constitutive androstane receptor (CAR) signaling pathway - cell viability counter screen (AID 1224837). Note: nearly all actives have a fitted effect of over 45% in size. Note: potency is the fitted concentration of half-maximal effect. A digest of the protocol: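 Cells are seeded, rested 4 hr at 37 C/5% CO2, dosed with compound (15-point series) and 50 nM CITCO, incubated a further 23 hr, and then CellTiter-Fluor reagent is added before fluorescence is read. The line is HepG2 with stable hCAR and CYP2B6-2.2kb.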

Assay [4] deals with Nuclear receptor subfamily 1 group I member 3 (Homo sapiens) (UniProt Q14994). Description: qHTS assay to identify small molecule antagonists of the constitutive androstane receptor (CAR) signaling pathway (AID 1224838).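 Note: HepG2 cells stably expressing hCAR with CYP2B6 luciferase reporter stimulated by CITCO; nearly all actives have a fitted effect of over 40% in size.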 Note: potency is the fitted concentration of half-maximal effect. In a few lines: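 Luminescence from a CYP2B6-2.2kb promoter reporter in hCAR-expressing HepG2 cells reflects CAR signaling. Cells received compounds at 15 concentrations and 50 nM CITCO (final), then incubated 24 h at 37 C/5% CO2.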

Assay [5] has the same target. The experiment in a line: qHTS assay to identify small molecule agonists of the constitutive androstane receptor (CAR) signaling pathway (AID 1224839). Note: nearly all actives have a fitted effect of over 15% in size. Note: potency is the fitted concentration of half-maximal effect. In a few lines: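 A 15-concentration quantitative screen uses HepG2 cells co-transfected stably with human CAR and CYP2B6-2.2kb reporter. Treatment lasts 24 h with 0.75 uM PK11195 final present; ONE-Glo luminescence is the signal.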

The nature of assay [6]: qHTS assay to identify small molecule antagonists of the estrogen related receptor signaling pathway with the pleiotropic PPARgamma coactivator (PGC) from Tox21 10K library - cell viability counter screen (AID 1224840; active = well fitted cell-killing curve with a large enough effect in the repeat runs, not every such curve was filed as active; note: nearly all actives have a fitted effect of over 40% in size; note: potency is the fitted concentration of half-maximal effect). In a few lines:
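Cell viability is measured by CellTiter-Fluor fluorescence in PGC/ERR cells that receive compounds after a 6-hour attachment period and are then incubated 17.5 hours at 37 C.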

Assay [7] in a line: qHTS assay to identify small molecule antagonists of the estrogen related receptor signaling pathway with the pleiotropic PPARgamma coactivator (PGC) from Tox21 10K library (AID 1224841; call rule not given here; note: actives are mostly falling curves and most rising ones were filed inactive; nearly all actives have a fitted effect of over 50% in size; note: potency is the fitted concentration of half-maximal effect). In a few lines:
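Cells stably carrying the PGC/ERR reporter, seeded at 2,000 per well, received pin-transferred compounds 6 h post-plating. Exposure lasted 18 h at 37 C. Signal: One-Glo luminescence.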

The nature of assay [8]: qHTS assay to identify small molecule agonists of the estrogen related receptor signaling pathway with the pleiotropic PPARgamma coactivator (PGC) from Tox21 10K library (AID 1224842). Note: nearly all actives have a fitted effect of over 15% in size. A digest of the protocol:
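Luminescence from One-Glo (30 min, room temperature) measured after PGC/ERR cells had 18 h at 37 C with pinned compound (23 nL in DMSO). Cells had been seeded at 2,000 per well and pre-incubated 6 h.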

The target in assay [9] is Thyrotropin receptor (Homo sapiens) (UniProt P16473). Description: qHTS assay to identify small molecule agonists of the thyroid stimulating hormone receptor (TSHR) signaling pathway (AID 1224843; calls by dose curve; note: nearly all actives have a fitted effect of over 45% in size). In a few lines:
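A cell-based cAMP HTRF format was run in TSHR-transfected HEK293 cells, 800 per well. Treatment: 30 min, room temperature. Detection: 1 h with labelled cAMP and anti-cAMP cryptate. Concentration-response over 15 points, three replicates.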

The nature of assay [10]: qHTS assay to identify small molecule agonists of the hypoxia (HIF-1) signaling pathway - cell viability counter screen (AID 1224844; calls by dose curve; note: nearly all actives have a fitted effect of over 50% in size; note: potency is the fitted concentration of half-maximal effect). A digest of the protocol:
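Viability counter screen: HRE-bla ME-180 cells plated 5 hrs before compound addition, treated 17 hrs at 37C and 5% CO2, then CellTiter-Glo added after the FRET reporter read; luminescence after 30 min.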

Assay [11] in a line: qHTS assay to identify small molecule agonists of H2AX (AID 1224845; active = well fitted activation curve with a large enough effect in the signal ratio in the repeat runs, not every such curve was filed as active; the % refers to the signal ratio; note: potency is the fitted concentration of half-maximal effect). In a few lines: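 Phospho-H2AX Ser139 measured by HTRF (ex 320 nm; em 665 and 620 nm) after 24 hr antibody incubation. Compounds, 15 concentrations, 0.76% DMSO, were applied to CHO-K1 cells for 3hr at 37C before lysis.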
Assay [12] in a line: qHTS assay to identify small molecule agonists of the hypoxia (HIF-1) signaling pathway (AID 1224846; active = well fitted activation curve with a large enough effect in the signal ratio in the repeat runs, not every such curve was filed as active; the % refers to the signal ratio). In a few lines:
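Agonist mode reporter screen. ME-180 cells stably expressing bla under HRE control received test compounds in DMSO for 17 hrs (37C, 5% CO2), and beta-lactamase activity was then detected with the CCF4-AM FRET substrate.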

Assay [13] is described as follows: qHTS assay to identify small molecule agonists of H2AX - cell viability counter screen (AID 1224847; calls by dose curve; note: nearly all actives have a fitted effect of over 30% in size; note: potency is the fitted concentration of half-maximal effect). A digest of the protocol: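 We seed wild-type CHO-K1 cells overnight, treat them for 3 hr at 37C with compounds in 15-concentration series, and quantify remaining viability by CellTiter-Glo luminescence.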
Assay [14] in a line: qHTS assay to identify small molecule antagonists of the estrogen related receptor (ERR) signaling pathway from Tox21 library (AID 1224848). Note: nearly all actives have a fitted effect of over 50% in size. Note: potency is the fitted concentration of half-maximal effect. A digest of the protocol: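 ERR cell line, 2,000 cells/well. 6 h settle, then compound (DMSO) added; 18 h at 37 C; ONE-Glo luminescence after 30 min RT.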
Assay [15] is described as follows: qHTS assay to identify small molecule agonists of the estrogen related receptor (ERR) signaling pathway from Tox21 library (AID 1224849; calls by dose curve; note: nearly all actives have a fitted effect of over 15% in size). To be noted: ERR reporter cell line, ONE-Glo luciferase, 18 h; at 92.4 µM (top of the series) unless noted. In a few lines: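 Quantitative HTS in agonist format: NTP ERR cell line, compounds transferred in DMSO after 6 h plating, 18 h incubation at 37 C, ONE-Glo luminescence endpoint.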

Assay [16] is described as follows: qHTS RealTime-Glo MT Cell Viability Assay in HepG2 cells - 24 hour (AID 1224867). Note: nearly all actives have a fitted effect of over 50% in size. In a few lines: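 Cell number in HepG2 cultures estimated from NanoLuc luminescence generated by metabolic reduction of a prosubstrate by living cells. The homogeneous, nonlytic format allowed repeated reads at 0, 8, 16, 24, 32 and 40 h of compound exposure.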
Assay [17] can be described thus: qHTS RealTime-Glo MT Cell Viability Assay in HEK293 cells - 32 hour (AID 1224868). Note: nearly all actives have a fitted effect of over 50% in size. Note: potency is the fitted concentration of half-maximal effect. In a few lines: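 Homogeneous bioluminescent viability format in HEK293 cells (600 cells/well). Following 5 h at 37 C/5% CO2, 23 nL compound was pintooled; the signal was measured repeatedly during 40 h incubation.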
Assay [18] in a line: A CellTox Green Cytotoxicity Assay to monitor cytotoxicity in HEK293 cells - 0 hour (AID 1224869). Note: nearly all actives have a fitted effect of over 50% in size. A digest of the protocol: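 Dead-cell fluorescence measured kinetically: asymmetric cyanine dye, HEK293, 600 cells/well, 5 h settle, 23 nL cpd/DMSO, 37 C, reads 0–40 h every 8 h.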
Assay [19] in a line: qHTS RealTime-Glo MT Cell Viability Assay in HepG2 cells - 40 hour (AID 1224870). Note: nearly all actives have a fitted effect of over 50% in size. A digest of the protocol:
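Real-time viability: cells seeded at 600 per well together with NanoLuc and cell-permeant prosubstrate, compounds added after 5 h incubation. Luminescence tracked at 0, 8, 16, 24, 32 and 40 h of exposure.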

Where “and” joins values, the source holds several entries; their conditions need not be identical. Identical values can stand only once. Values without a mark were called inactive. Inconclusive results are not listed. Calls of active or inactive are those of the source. Unless noted, calls come from the whole dose curve; as a rule, active = well fitted curve in the direction sought with a large enough effect in the repeat runs; inconclusive = weak or mixed curves; inactive = no such curve, though single readings can be large; an effect the other way counts as inactive or inconclusive.
% is set by controls: 0 for no effect and ±100 for the full control effect.

Chain of Nuclear receptor subfamily 1 group I member 3 (Homo sapiens) (Q14994 whole entry, looked up): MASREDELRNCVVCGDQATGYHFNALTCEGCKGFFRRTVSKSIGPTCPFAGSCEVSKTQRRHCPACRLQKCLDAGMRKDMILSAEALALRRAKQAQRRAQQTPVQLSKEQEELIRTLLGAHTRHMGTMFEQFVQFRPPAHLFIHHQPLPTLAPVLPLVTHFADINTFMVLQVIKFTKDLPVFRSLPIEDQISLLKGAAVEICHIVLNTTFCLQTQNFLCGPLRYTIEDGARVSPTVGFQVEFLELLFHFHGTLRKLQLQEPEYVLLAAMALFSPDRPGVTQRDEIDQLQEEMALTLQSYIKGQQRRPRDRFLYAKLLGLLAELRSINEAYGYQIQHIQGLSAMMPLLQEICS
Chain of Thyrotropin receptor (Homo sapiens) (P16473 whole entry, looked up): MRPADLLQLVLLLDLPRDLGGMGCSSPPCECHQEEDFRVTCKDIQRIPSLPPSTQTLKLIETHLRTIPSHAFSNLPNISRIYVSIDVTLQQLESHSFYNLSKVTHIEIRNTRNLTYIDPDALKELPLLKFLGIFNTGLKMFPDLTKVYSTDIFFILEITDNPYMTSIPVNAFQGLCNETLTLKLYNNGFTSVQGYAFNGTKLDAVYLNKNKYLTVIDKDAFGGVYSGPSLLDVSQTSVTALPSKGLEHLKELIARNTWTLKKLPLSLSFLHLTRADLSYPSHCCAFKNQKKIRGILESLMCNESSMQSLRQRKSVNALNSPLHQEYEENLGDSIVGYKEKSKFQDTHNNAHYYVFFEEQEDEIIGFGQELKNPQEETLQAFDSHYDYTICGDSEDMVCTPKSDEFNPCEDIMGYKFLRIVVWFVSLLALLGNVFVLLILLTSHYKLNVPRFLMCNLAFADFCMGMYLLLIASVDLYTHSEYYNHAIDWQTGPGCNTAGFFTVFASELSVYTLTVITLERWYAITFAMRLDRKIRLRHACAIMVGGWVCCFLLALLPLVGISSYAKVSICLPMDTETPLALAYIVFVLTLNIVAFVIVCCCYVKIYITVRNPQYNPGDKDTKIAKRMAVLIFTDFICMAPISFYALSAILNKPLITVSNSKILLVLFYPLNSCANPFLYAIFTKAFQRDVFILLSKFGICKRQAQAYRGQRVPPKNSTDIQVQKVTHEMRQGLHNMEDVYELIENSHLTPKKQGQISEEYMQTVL

For the molecule `CC(C)(C)c1cc([N+](=O)[O-])cc(C(C)(C)C)c1O`, the Potency was 13.7 µM (active) in assay [1]; 19.3 µM (active) in [2]; 21.7 µM (active) in assay [3]; 27.3 µM (active) in assay [4]; 5.45 µM (active) in assay [5]; 13.7 µM (active) in assay [6]. Besides, the Potency in assay [7] was 2.73 µM (active); in assay [13], 50.5 µM (active); in assay [14], 2.73 µM (active); in assay [17], 6.92 µM (active). Moreover, the Potency result in assay [8], in assay [9], in assay [10], in assay [11], in assay [16] and in assay [18] was “inactive” each time. Moreover, in assay [19], the Potency entry is “inactive”. Further, in [12], the molecule was called inactive. In assay [15], the activity change, positive = activation is -56.9%.

Consider `COCC(=O)N(c1c(C)cccc1C)[C@H](C)C(=O)OC`, for which the Potency entry in [1], in [2], in assay [3], in assay [4], in assay [5] and in [6] was “inactive” throughout. The Potency entry in [7], in assay [8], in assay [9], in assay [10], in assay [13] and in assay [14] was “inactive” in each case. Further, the Potency entry in [16], in assay [17], in [18] and in assay [19] was “inactive” in each case. For the same molecule, the result in assay [12] was inactive. For the same molecule, the activity change, positive = activation in assay [15] was -2.81%.

Turning to `FC(F)(F)c1cccc(C2=CCN(CCc3ccc4ccccc4c3)CC2)c1`, the Potency entry in assay [1], in assay [2], in [3], in [4], in [5] and in [6] was “inactive” each time. Also, the Potency entry in [7], in assay [8], in [11], in assay [14], in assay [16] and in [18] was “inactive” throughout. The result in assay [12] was inactive. Also, the activity change, positive = activation in assay [15] is -0.643% [at 42.5 µM].

Consider `CCCN(CCC)CCc1c[nH]c2ccccc12`, for which the Potency entry in assay [1], in assay [2], in [3], in assay [4], in [5] and in [6] was “inactive” in each case. Besides, the Potency result in assay [9], in assay [11], in assay [16], in [17], in [18] and in assay [19] was “inactive” in each case. In assay [12], the call was inactive.

For the molecule `CC(c1ccc(O)cc1)c1ccc(O)cc1`, the Potency entry in assay [1], in assay [2], in [3], in [4], in [6] and in [7] was “inactive” throughout. Besides, the Potency entry in assay [8], in [9], in assay [10], in assay [13], in assay [14] and in assay [16] was “inactive” in each case. In addition, in [19], the Potency result was “inactive”. Further, the Potency in [5] is 51.1 µM (active) and 30.6 µM (active). Also, the outcome in assay [12] was inactive. In [15], the activity change, positive = activation was -56.9% and -6.34%.

Regarding `ClC1=C(Cl)C2(Cl)C3C(Cl)C(Cl)CC3C1(Cl)C2(Cl)Cl` (configuration not stated), the Potency was 68.4 µM (active) in [1]; 3.05 µM (active) and 15.4 µM (active) in [5]; 61.1 µM (active) in assay [6]; 60.9 µM (active) and 43.3 µM (active) in [7]; 21.8 µM (active) in assay [10]; 100 µM (active) and 89.8 µM (active) in [11]. Besides, the Potency in assay [14] was 60.9 µM (active) and 54.5 µM (active). For the same molecule, the Potency result in [2], in [3], in assay [4] and in assay [18] was “inactive” throughout. In [12], the molecule was called inactive.

Regarding `c1ccc(OCC2CO2)cc1` (configuration not stated), the Potency entry in assay [1], in [2], in assay [3], in [4], in [5] and in assay [6] was “inactive” throughout. Also, the Potency result in assay [9], in assay [10], in assay [11], in assay [13], in assay [16] and in assay [17] was “inactive” throughout. Besides, the Potency entry in assay [18] and in [19] was “inactive” throughout. In addition, the call in [12] was inactive.
